# Reference: PubChem BioAssay (EPA / NIEHS)
# Calls of active or inactive are those of the source. How the source made its calls: active means hit-call score of the fitted dose curve at least 0.9, where 1 is the maximum; inactive means score below 0.9.
# Experiments:
# [1] = APR_HepG2_MitoMembPot_72hr: Apredica 72-hour HepG2 Assay for Mitochondrial Membrane Potential (AID 2282917); conditions: imaging, actives raise or lower the signal
# Outline: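 HepG2 cells exposed 72 h to compounds at 0.39–200 uM (0.5% v/v DMSO, duplicates); MitoTracker Red CMXRos 250 nM loaded 30 min before 3.7% formaldehyde fixation, imaged by HCS fluorescence. Bidirectional fit versus DMSO.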
# [2] = APR_HepG2_MitoticArrest_72hr: Apredica 72-hour HepG2 Assay for Mitotic Arrest (AID 2282918); conditions: high-content imaging, actives raise or lower the signal
# Outline: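 Using high-content imaging of fixed HepG2 cells, phospho-histone H3 signal was measured following a 72 hr incubation with ten-point compound dilutions up to 200 uM. DMSO served as the negative control and baseline for bidirectional curve fitting.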
# [3] = APR_HepG2_MicrotubuleCSK_72hr: Apredica 72-hour HepG2 Assay for Microtubule CSK Stabilty (AID 2282919); conditions: HepG2 microtubule cytoskeleton, high-content imaging, actives raise or lower the signal
# Outline: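 Ten-point dosing (0.39–200 uM, 0.5% DMSO) of HepG2 for 72 hr, with taxol as the cytoskeletal positive control. The cells were formaldehyde-fixed and then stained with alpha-tubulin/Cy5 and Hoechst. Imaging at 20x used a −2 um Z offset for tubulin.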
# [4] = APR_HepG2_P-H2AX_24hr: Apredica 24-hour HepG2 Assay for H2AX Phosphorylation (AID 2282920); conditions: high-content imaging, actives raise or lower the signal
# Outline: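 Human HepG2 liver cells, treated 24 hr with test chemicals (0.39–200 uM, final DMSO 0.5% v/v), are fixed and co-stained for phospho-H2A.x and c-Jun with Hoechst. Imaged intensity is fitted in both directions against DMSO controls.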
# [5] = APR_HepG2_StressKinase_72hr: Apredica 72-hour HepG2 Assay for Stress Kinase (AID 2282921); conditions: HepG2 stress kinase (phospho-c-Jun) imaging, actives raise or lower the signal
# Outline: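 Stress kinase signal reflects nuclear phospho-c-Jun staining in fixed, permeabilized cells exposed 72 h to compound at 0.39–200 uM; DMSO-normalized, fitted for increases or decreases.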
# [6] = APR_HepG2_StressKinase_24hr: Apredica 24-hour HepG2 Assay for Stress Kinase (AID 2282922); conditions: HepG2 stress kinase (phospho-c-Jun) imaging, actives raise or lower the signal
# Outline: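 After 24 hr compound treatment (up to 200 uM, final DMSO 0.5% v/v), HepG2 cells are fixed and multiplex-labeled; phospho-c-Jun intensity is captured by high-content fluorescence imaging and analyzed relative to DMSO.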
# [7] = APR_HepG2_p53Act_72hr: Apredica 72-hour HepG2 Assay for p53 Activation (AID 2282923); conditions: high-content imaging, actives raise or lower the signal;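 further: average cellular p53 protein immunofluorescence intensity in HepG2 cells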
# Outline: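 Fixed-cell p53 staining (sheep primary, Cy5 secondary) measured by fluorescence imaging following 72 hr treatment at 0.39–200 uM in 0.5% DMSO; DMSO served as negative control and baseline.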
# [8] = APR_HepG2_MitoMass_72hr: Apredica 72-hour HepG2 Assay for Mitochondrial Mass (AID 2282924); conditions: high-content imaging, actives raise or lower the signal;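 further: MitoTracker Red CMXRos stain intensity per cell imaged as mitochondrial mass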
# Outline: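 Steps: treat HepG2 72 hr (0.39–200 uM, duplicate wells); load MitoTracker Red CMXRos, 250 nM, 30 min; fix with 3.7% formaldehyde, permeabilise with 0.5% Triton X-100; capture images, nuclei via Hoechst 33342; fit bidirectionally against DMSO.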
# [9] = APR_HepG2_NuclearSize_72hr: Apredica 72-hour HepG2 Assay for Nuclear Size (AID 2282925); conditions: high-content imaging, actives raise or lower the signal
# Outline: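 Compounds (0.39–200 uM, final DMSO 0.5%) were applied to HepG2 for 72 hr. Cells were then formaldehyde-fixed, permeabilized and labelled with Hoechst 33342. Nuclear diameter was quantified from six images per well.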
# [10] = ATG_CRE_CIS: Attagene CIS-FACTORIAL HepG2 Assay for human cAMP Responsive Element (CRE) binding protein 3 (AID 2282926); conditions: HepG2 CRE cis-reporter, Attagene multiplexed mRNA; actives raise or lower the signal
# Outline: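 Liver-derived HepG2, transfected with a CRE-containing reporter panel, exposed 24 h; transcript levels sized and quantified by capillary electrophoresis of labelled amplicons; signal changes either way referenced to vehicle.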
# [11] = target: CCAAT/enhancer-binding protein beta (Homo sapiens) (UniProt P17676); assay: ATG_C_EBP_CIS: Attagene CIS-FACTORIAL HepG2 Assay for human CCAAT/Enhancer Binding Protein (C/EBP) beta (AID 2282927); conditions: HepG2 Attagene cis-factorial transcription factor reporter; actives raise or lower the signal
# Sequence of CCAAT/enhancer-binding protein beta (Homo sapiens) (P17676 whole entry, looked up): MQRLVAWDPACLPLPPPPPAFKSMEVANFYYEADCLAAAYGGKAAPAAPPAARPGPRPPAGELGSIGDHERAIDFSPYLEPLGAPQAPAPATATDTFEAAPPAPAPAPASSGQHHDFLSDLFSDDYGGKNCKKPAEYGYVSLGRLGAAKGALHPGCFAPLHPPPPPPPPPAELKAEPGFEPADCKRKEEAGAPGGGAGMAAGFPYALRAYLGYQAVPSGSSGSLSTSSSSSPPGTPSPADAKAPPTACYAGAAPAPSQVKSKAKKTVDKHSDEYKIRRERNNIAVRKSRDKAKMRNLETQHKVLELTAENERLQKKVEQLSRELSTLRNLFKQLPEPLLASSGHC
# Outline: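 RT-PCR/capillary electrophoresis fluorescence of reporter mRNA, 24 h post-dose, in HepG2 cells carrying transfected cis-promoter reporter units. Bidirectional curve fitting against DMSO baseline captures gain or loss of signal.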
# [12] = ATG_CMV_CIS: Attagene CIS-FACTORIAL HepG2 Assay for human CMV (Internal Marker) (AID 2282928); conditions: HepG2 CMV promoter reporter, transcription factor profiling; actives raise or lower the signal;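 further: endpoint acts as a background internal control marker rather than a target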
# Outline: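 Fluorescence intensity of RT-PCR-derived reporter fragments, resolved by capillary electrophoresis, gives the signal. HepG2 liver cells bearing transfected cis-element reporters were treated 24 h; activity in either direction was fit relative to DMSO-treated controls.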
# [13] = ATG_DR4_LXR_CIS: Attagene CIS-FACTORIAL HepG2 Assay for human Liver X Receptor (LXR), DR4 submotif (AID 2282929); conditions: HepG2 Attagene DR4 cis-reporter, mRNA transcription; actives raise or lower the signal
# Outline: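 HepG2, transient MRTU transfection, cis-element (DR4) promoter; 24 h compound exposure; total RNA → oligo(dT) RT → PCR → 6-FAM primer extension → HpaI cut → CE. Gain/loss vs DMSO, bidirectional fit.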
# [14] = ATG_AP_1_CIS: Attagene CIS-FACTORIAL HepG2 Assay for human Activator Protein 1 (AP-1) (AID 2282931); conditions: HepG2 Attagene cis-factorial AP-1 reporter mRNA; actives raise or lower the signal
# Outline: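 Transient MRTU transfection of HepG2 → 24 h chemical treatment → RNA isolation, RT-PCR, 6-FAM labelling, HpaI digest → capillary electrophoresis. Fit: bidirectional, DMSO negative control.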
# [15] = ATG_AP_2_CIS: Attagene CIS-FACTORIAL HepG2 Assay for human Activator Protein 2 (AP-2) (AID 2282932); conditions: HepG2 AP-2 cis-reporter, Attagene transcription factor profiling; actives raise or lower the signal
# Outline: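 Assay in transfected HepG2 with promoter-regulated reporters, 24 h incubation after dosing. Signal is reporter mRNA fluorescence (RT-PCR, capillary electrophoresis), analysed for both increases and decreases relative to DMSO controls.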
# [16] = ATG_BRE_CIS: Attagene CIS-FACTORIAL HepG2 Assay for human Bone Morphogenetic Protein (BMP) Response Element (BRE) (AID 2282933); conditions: HepG2 BMP response element reporter, Attagene transcription factor profiling; actives raise or lower the signal
# Outline: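 Fluorescence-labelled reporter cDNA fragments, separated by capillary electrophoresis, gave the signal for this component of a 52-readout multiplex. HepG2 cells were transfected, exposed to chemicals for 24 h, and compared with DMSO using bidirectional fitting.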
# [17] = target: Retinoic acid receptor alpha (Homo sapiens) (UniProt P10276); assay: ATG_DR5_RAR_CIS: Attagene CIS-FACTORIAL HepG2 Assay for human Retinoic Acid Receptor Alpha (RARE), DR5 submotif (AID 2282934); conditions: HepG2 Attagene cis-factorial RARE DR5 reporter, mRNA; actives raise or lower the signal
# Sequence of Retinoic acid receptor alpha (Homo sapiens) (P10276 whole entry, looked up): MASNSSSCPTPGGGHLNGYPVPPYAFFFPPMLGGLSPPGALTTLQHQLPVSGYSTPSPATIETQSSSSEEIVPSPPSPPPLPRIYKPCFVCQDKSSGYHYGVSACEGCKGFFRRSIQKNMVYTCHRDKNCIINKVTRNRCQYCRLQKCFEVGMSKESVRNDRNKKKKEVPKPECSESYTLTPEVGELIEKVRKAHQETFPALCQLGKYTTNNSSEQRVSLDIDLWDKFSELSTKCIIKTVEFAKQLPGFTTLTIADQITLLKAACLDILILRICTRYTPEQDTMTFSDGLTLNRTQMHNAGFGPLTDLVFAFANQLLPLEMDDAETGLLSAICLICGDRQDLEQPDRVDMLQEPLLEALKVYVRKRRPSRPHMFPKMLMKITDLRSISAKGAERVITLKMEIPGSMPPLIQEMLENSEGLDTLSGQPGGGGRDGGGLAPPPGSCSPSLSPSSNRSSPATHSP
# Outline: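 HepG2 cells transiently transfected with multiplexed reporter units under cis (DR5 RARE) promoters, so endogenous transcription factor activity is measured. After 24 h compound exposure, reporter mRNA is quantified by RT-PCR with fluorescent labelling and capillary electrophoresis; bidirectional fitting versus DMSO.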
# [18] = APR_HepG2_P-H2AX_72hr: Apredica 72-hour HepG2 Assay for H2AX Phosphorylation (AID 2282916); conditions: imaging, actives raise or lower the signal;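 further: phospho-histone H2A.x immunostain intensity per cell marking DNA damage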
# Outline: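 Phospho-H2A.x imaging endpoint in HepG2 after 72 hr compound exposure (0.39–200 uM, duplicate wells). Activity derived by bidirectional curve fitting with DMSO as baseline.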
# [19] = target: Aryl hydrocarbon receptor (Homo sapiens) (UniProt P35869); assay: ATG_Ahr_CIS: Attagene CIS-FACTORIAL HepG2 Assay for human Aryl Hydrocarbon Receptor (Ahr) (AID 2282930); conditions: HepG2 AhR cis-factorial reporter transcription; actives raise or lower the signal
# Sequence of Aryl hydrocarbon receptor (Homo sapiens) (P35869 whole entry, looked up): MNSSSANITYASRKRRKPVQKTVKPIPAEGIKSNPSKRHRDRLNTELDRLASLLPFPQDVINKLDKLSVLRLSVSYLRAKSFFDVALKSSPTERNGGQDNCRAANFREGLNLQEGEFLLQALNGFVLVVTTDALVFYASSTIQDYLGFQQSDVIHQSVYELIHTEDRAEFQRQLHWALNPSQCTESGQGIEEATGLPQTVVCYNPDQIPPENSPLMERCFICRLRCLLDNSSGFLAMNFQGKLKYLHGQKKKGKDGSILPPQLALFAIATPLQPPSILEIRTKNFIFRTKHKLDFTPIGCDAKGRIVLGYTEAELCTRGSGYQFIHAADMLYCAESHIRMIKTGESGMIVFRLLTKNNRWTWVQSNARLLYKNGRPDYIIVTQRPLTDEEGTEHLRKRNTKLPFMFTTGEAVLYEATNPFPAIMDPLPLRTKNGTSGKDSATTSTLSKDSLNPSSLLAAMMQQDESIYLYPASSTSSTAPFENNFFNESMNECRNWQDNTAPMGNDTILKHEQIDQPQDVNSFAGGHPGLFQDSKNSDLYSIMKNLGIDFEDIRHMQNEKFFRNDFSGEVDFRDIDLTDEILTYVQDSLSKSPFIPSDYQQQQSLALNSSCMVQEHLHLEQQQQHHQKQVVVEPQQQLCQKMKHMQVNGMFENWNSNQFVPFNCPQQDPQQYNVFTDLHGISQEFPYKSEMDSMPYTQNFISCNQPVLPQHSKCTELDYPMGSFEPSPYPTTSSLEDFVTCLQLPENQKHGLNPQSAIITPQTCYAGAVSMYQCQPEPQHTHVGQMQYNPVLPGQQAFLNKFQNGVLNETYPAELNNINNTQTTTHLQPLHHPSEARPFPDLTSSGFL
# Outline: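 HepG2 cells transiently transfected with cis-element-driven multiplexed reporter transcription units; endogenous transcription factor activity measured as reporter mRNA 24 h after dosing. RT-PCR, 6-FAM labelling, HpaI digestion, capillary electrophoresis; bidirectional fitting versus DMSO baseline.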
smiles,measurement,setting,value
CCCCOC(=O)c1ccccc1,outcome,[1],inactive
same,outcome,[2],inactive
same,outcome,[3],inactive
same,outcome,[4],inactive
same,outcome,[5],inactive
same,outcome,[6],inactive
same,outcome,[7],inactive
same,outcome,[8],inactive
same,outcome,[9],inactive
same,outcome,[10],inactive
same,outcome,[11],inactive
same,outcome,[12],inactive
same,outcome,[13],inactive
same,outcome,[14],inactive
same,outcome,[15],inactive
same,outcome,[16],inactive
same,outcome,[17],inactive
CCCCCCCC1CCC(=O)O1 (configuration not stated),outcome,[18],inactive
same,outcome,[1],inactive
same,outcome,[2],inactive
same,outcome,[4],inactive
same,outcome,[5],inactive
same,outcome,[6],inactive
same,outcome,[7],inactive
same,outcome,[8],inactive
same,outcome,[11],inactive
same,outcome,[12],inactive
same,outcome,[13],inactive
same,outcome,[15],inactive
same,outcome,[16],inactive
same,outcome,[17],inactive
Cn1c(=O)c2[nH]cnc2n(C)c1=O,outcome,[18],inactive
same,outcome,[1],inactive
same,outcome,[2],inactive
same,outcome,[3],inactive
same,outcome,[5],inactive
same,outcome,[6],inactive
same,outcome,[7],inactive
same,outcome,[8],inactive
same,outcome,[9],inactive
same,outcome,[10],inactive
same,outcome,[11],inactive
same,outcome,[12],inactive
same,outcome,[13],inactive
same,outcome,[19],inactive
same,outcome,[14],inactive
same,outcome,[15],inactive
same,outcome,[16],inactive
O=C(NO)C1(NS(=O)(=O)c2ccc(Oc3ccc(F)cc3)cc2)CCOCC1,outcome,[1],inactive
same,outcome,[2],inactive
same,outcome,[3],inactive
same,outcome,[4],inactive
same,outcome,[5],inactive
same,outcome,[6],inactive
same,outcome,[8],inactive
same,outcome,[9],inactive
same,outcome,[10],inactive
same,outcome,[11],inactive
same,outcome,[12],inactive
same,outcome,[13],inactive
same,outcome,[19],inactive
same,outcome,[14],inactive
same,outcome,[15],inactive
same,outcome,[16],inactive
same,outcome,[17],inactive
CCCCCOC(C)=O,outcome,[18],inactive
same,outcome,[1],inactive
same,outcome,[2],inactive
same,outcome,[3],inactive
same,outcome,[5],inactive
same,outcome,[6],inactive
same,outcome,[8],inactive
same,outcome,[9],inactive
same,outcome,[10],inactive
same,outcome,[11],inactive
same,outcome,[12],inactive
same,outcome,[13],inactive
same,outcome,[14],inactive
same,outcome,[15],inactive
same,outcome,[16],inactive
same,outcome,[17],inactive
CCOc1ccc2[nH]cc(C(=O)NCc3ccccc3)c(=O)c2n1,AC50,[18],105 µM (active)
same,outcome,[1],inactive
same,AC50,[2],109 µM (active)
same,outcome,[3],inactive
same,outcome,[4],inactive
same,outcome,[5],inactive
same,outcome,[6],inactive
same,outcome,[8],inactive
same,outcome,[9],inactive
same,outcome,[10],inactive
same,outcome,[11],inactive
same,outcome,[12],inactive
same,outcome,[13],inactive
same,AC50,[19],4.77 µM (active)
same,outcome,[14],inactive
same,outcome,[15],inactive
same,outcome,[16],inactive
same,outcome,[17],inactive
OC[C@H]1O[C@@H]2O[C@H]3[C@H](O)[C@@H](O)[C@@H](O[C@H]4[C@H](O)[C@@H](O)[C@@H](O[C@H]5[C@H](O)[C@@H](O)[C@@H](O[C@H]6[C@H](O)[C@@H](O)[C@@H](O[C@H]7[C@H](O)[C@@H](O)[C@@H](O[C@H]1[C@H](O)[C@H]2O)O[C@@H]7CO)O[C@@H]6CO)O[C@@H]5CO)O[C@@H]4CO)O[C@@H]3CO,outcome,[18],inactive
same,outcome,[1],inactive
same,outcome,[2],inactive
same,outcome,[3],inactive
same,outcome,[4],inactive
same,outcome,[5],inactive
same,outcome,[6],inactive
same,outcome,[8],inactive
same,outcome,[9],inactive
same,outcome,[10],inactive
same,outcome,[11],inactive
same,outcome,[12],inactive
same,outcome,[13],inactive
same,AC50,[19],33.5 µM (active)
same,outcome,[14],inactive
same,outcome,[15],inactive
same,outcome,[16],inactive
same,outcome,[17],inactive
